High-throughput results as filed in PubChem.
Rows were chosen to be rich in hits. Some 5.9% of all compounds tested hit in one or more screens of this group.
KB-3-1 tox: kills parental KB-3-1 adenocarcinoma cells; Potency, µM (doses to about 46.1 µM), hits mostly cytotoxic; hit rate 1.4% among 400,000; KB-3-1 viability, CellTiter-Glo ATP luminescence, 72 h; note: nearly all actives have a fitted effect of over 60% in size
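Cytotoxicity measured as CellTiter-Glo luminescence after 72 h at 37 C. Compound titrations were pinned onto drug-naive KB-3-1 parental adenocarcinoma cells grown in DMEM with 10% FBS, and normalized data fitted to concentration-response curves.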
KB-V1 MDR tox: kills drug-selected multidrug resistant KB-V1 cells. AID 1347076. Potency, µM (titrated, usually from 46.1 µM), most hits filed as cytotoxic. hit rate 3.4% among 400,000. KB-V1 MDR cells viability, CellTiter-Glo, 72 h; note: nearly all actives have a fitted effect of over 60% in size
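Cytotoxicity toward P-gp-expressing KB-V1 cells was determined as loss of CellTiter-Glo luminescence after 72 h at 37 degrees C. Compounds were tested in quantitative HTS format across a concentration range, with curves fitted to normalized data.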
S2 tox: cell viability loss in ATXN counter-screen; hit rate 0.49% among 400,000; S2 cells (HEK-293 line with an ATXN2-luciferase reporter) viability, CellTiter-Fluor protease fluorescence, 24 h; Potency, µM (titrated, usually from 56.7 µM), usual class: cytotoxic; AID 651635; note: nearly all actives have a fitted effect of over 40% in size
TGFb inhibitor: TGF-b pathway inhibition; AID 588855; Potency, µM (titrated, usually from 46.1 µM), usual class: inhibitors; hit rate 1.2% among 410,000; HepG2 CAGA-GFP TGF-b/SMAD3 reporter, GFP fluorescence, 18 h; TGF-beta stimulated, 500 pg/mL final; note: nearly all actives have a fitted effect of over 65% in size
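TGF-beta reporter screen: HEPG2 CAGA-GFP, 1% FBS, 500 pg/mL TGF-beta final, 18 h; per-cell GFP summed per well; curves fitted and categorized by class.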
HepG2 viability: kills HepG2 cells in TGF-b inhibitor counter-screen; HepG2 CAGA-GFP viability, ATP luminescence, 18 h; Potency, µM (top dose mostly 46.1 µM), most hits filed as cytotoxic; hit rate 0.76% among 410,000; AID 588856
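HepG2 CAGA-GFP cells (1000/well, DMEM with 1% FBS) received compound, then TGF-beta at 500 pg/mL final, and were incubated 18 hours at 37 degrees C. Viability was read by CellTiter-Glo luminescence. Media-only wells were set as complete cell-killing and DMSO as no toxicity.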
ATXN2 expr inh: reduces ATXN2 reporter expression in HEK-293 cells. HEK-293 ATXN2-luciferase reporter, luminescence, 24 h. Potency, µM (doses to about 57 µM), most hits filed as inhibitors. hit rate 0.72% among 360,000; note: nearly all actives have a fitted effect of over 55% in size
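qHTS (up to 57 uM final) was run with 24 h compound exposure of reporter cells at 37 °C. Each well was multiplexed: SteadyGlo luminescence measured ATXN2-luciferase expression after a fluorogenic Gly-Phe-AFC viability readout (25 uM final).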
Large screens that a line does not name were inactive. Calls come from the whole dose curve; as a rule, active = well fitted curve in the direction sought with a large enough effect; inconclusive = small, poorly fitted or top-dose-only effect, or another doubt; inactive = no such curve, though single readings can be large; an effect the other way counts as inactive or inconclusive.

Cc1ccccc1NS(=O)(=O)c1cc(C(=O)N2CCc3ccccc3C2)ccc1C	KB-V1 MDR tox 7.3µM, S2 tox inconclusive, TGFb inhibitor inconclusive
CC(=O)C(=Nc1ccc(Cl)cc1Cl)NNc1cccc(Cl)c1	KB-3-1 tox inconclusive, TGFb inhibitor 22µM
CC/C(=N\NC(=O)c1cc(C)oc1C)c1ccc(OC(F)F)cc1	KB-3-1 tox inconclusive, KB-V1 MDR tox inconclusive (no result: ATXN2 expr inh)
CCOC(=O)c1ccc(NC(=O)N2CCN(Cc3cccc(F)c3)CC2)cc1	KB-V1 MDR tox 18µM
O=C(NCCC1=CCCCC1)c1ccc(Cl)c(S(=O)(=O)Nc2ccccc2)c1	KB-V1 MDR tox inconclusive, TGFb inhibitor 13µM
CCc1ccc(S(=O)(=O)/N=C2\C=C(Nc3ccc(O)cc3)C(=O)c3ccccc32)cc1	KB-3-1 tox 2.9µM, KB-V1 MDR tox inconclusive, S2 tox 7.1µM, TGFb inhibitor 0.89µM, HepG2 viability 1.1µM, ATXN2 expr inh 3.5µM
CC(C)(C)OC(=O)NCCCCCNC(=O)c1[nH]cnc1C(=O)N[C@@H](CCCCNC(=O)OC(C)(C)C)C(=O)OC(C)(C)C	KB-V1 MDR tox inconclusive, S2 tox inconclusive, TGFb inhibitor inconclusive, ATXN2 expr inh inconclusive
COCC(C)NC(=O)C1=CC(c2ccc3c(c2)OCO3)=NS(=O)(=O)N1C (stereo not given)	none
C/C(CCc1ccc2c(c1)OCO2)=N\NC(=S)NC(C)C	S2 tox 7.1µM, TGFb inhibitor inconclusive, ATXN2 expr inh 7.9µM
N#Cc1nc(Nc2cc(F)cc(F)c2)c2ncn(CCCN3CCCC3)c2n1	none (no result: S2 tox, TGFb inhibitor, HepG2 viability, ATXN2 expr inh)
Cc1cc(O)c(C(C)C)cc1NC(=S)Nc1cc(C(C)C)c(O)cc1C	KB-3-1 tox inconclusive, KB-V1 MDR tox inconclusive, S2 tox inconclusive, TGFb inhibitor 10µM, ATXN2 expr inh inconclusive
O=C(NC(c1ccc(Cl)cc1)c1cc(Cl)c2cccnc2c1O)c1cccnc1 (stereo not given)	KB-3-1 tox inconclusive, KB-V1 MDR tox inconclusive, TGFb inhibitor inconclusive, ATXN2 expr inh inconclusive
Cc1ccc(CSc2ccc3nnc(-c4ccccn4)n3n2)cc1	KB-V1 MDR tox inconclusive
O=C(OCc1cn(Cc2ccccc2)nn1)c1ccccc1	none
CCOc1ccc2cc(S(=O)(=O)N3CCCCC3)ccc2c1	HepG2 viability 18µM
COc1cccc(CN(C)CC(=O)Nc2cc(S(=O)(=O)N3CCCC3)ccc2Cl)c1OC	KB-3-1 tox inconclusive, KB-V1 MDR tox 21µM, TGFb inhibitor inconclusive
COc1ccc(S(=O)(=O)N2CCN(C3Cc4ccccc4C3)CC2)cc1	KB-V1 MDR tox 21µM, TGFb inhibitor inconclusive
Cc1ccc(C)c(NC(=O)C(Sc2nncn2C)c2ccccc2)c1 (stereo not given)	KB-V1 MDR tox 15µM, S2 tox inconclusive
CCC(C)c1ccc(NC(=O)C2CCN(c3ncccn3)CC2)cc1 (stereo not given)	KB-3-1 tox inconclusive, KB-V1 MDR tox 18µM
COc1cccc(-c2nc(S(=O)(=O)c3ccccc3)c(N3CCC(C)CC3)o2)c1	KB-V1 MDR tox inconclusive, S2 tox inconclusive, TGFb inhibitor inconclusive
O=C(CN1CCCCC1)N1CCN(c2ccccc2)CC1	none
Cc1cc(SCc2sc(-c3ccc(C(F)(F)F)cc3)nc2C)ccc1OCC(=O)O	none (no result: KB-3-1 tox, KB-V1 MDR tox, S2 tox, TGFb inhibitor, HepG2 viability)
COc1ccc(NC(=O)c2cc(SC)ccc2Cl)cc1	KB-V1 MDR tox 14.6µM, TGFb inhibitor inconclusive
COc1cc2nc(N3CCN(c4cc(C)ccc4C)CC3)nc(N)c2cc1OC	KB-3-1 tox inconclusive, KB-V1 MDR tox inconclusive, TGFb inhibitor inconclusive, HepG2 viability 11.2µM, ATXN2 expr inh inconclusive (no result: S2 tox)
O=C1/C(=C/c2ccncc2)CCC/C1=C\c1ccncc1	KB-3-1 tox 7.3µM, KB-V1 MDR tox inconclusive, S2 tox inconclusive, TGFb inhibitor 3.2µM, HepG2 viability 13µM, ATXN2 expr inh 14µM
Cc1ccc(-n2c(C)nnc2SCC(=O)N2CCc3ccccc3C2)cc1C	KB-V1 MDR tox 9.2µM
COc1ccc(/C=C/C(=O)N2CCC(C(N)=O)CC2)cc1S(=O)(=O)N1CCOCC1	none
Cc1ccc(S(=O)(=O)N2CCCC2)cc1S(=O)(=O)N1CCCC1	KB-V1 MDR tox inconclusive
O=S(=O)(c1ccc(F)cc1)N1CCC(c2nc3ccccc3[nH]2)CC1	KB-V1 MDR tox inconclusive, TGFb inhibitor inconclusive
Cc1ccc(N[S+](=O)([O-])c2cc3c(cc2CCc2ccccc2)NC(=O)CO3)cc1C	none (no result: S2 tox, TGFb inhibitor, HepG2 viability, ATXN2 expr inh)
CCOC(=O)c1c(NC(C)=O)sc2c(O)c(CN3CCN(CC)CC3)ccc12	S2 tox inconclusive, TGFb inhibitor inconclusive, HepG2 viability 11.2µM
COc1ccc(C2Nc3ccccc3C(=O)N2c2ccccc2)cc1CSc1ccccn1 (stereo not given)	KB-V1 MDR tox 4.11µM
CC(Sc1nc2cc([N+](=O)[O-])ccc2n1-c1ccc(F)cc1)C(=O)NCc1ccc2c(c1)OCO2 (stereo not given)	KB-V1 MDR tox 5.8µM, S2 tox inconclusive
CCOC(=O)c1c(NC(C)=O)sc2c(OC)c(Br)ccc12	none
C#C[C@]1(O)CC[C@H]2[C@H]3CCc4cc(OC)ccc4[C@H]3CC[C@@]21C	none (no result: KB-3-1 tox, KB-V1 MDR tox, S2 tox, TGFb inhibitor, HepG2 viability)
CCOc1ccc(Br)cc1S(=O)(=O)Nc1cccc(-c2ccc(OC)nn2)c1	KB-3-1 tox inconclusive, KB-V1 MDR tox inconclusive, S2 tox inconclusive, TGFb inhibitor inconclusive
CCC(=O)N1c2ccccc2CC1C(=O)NCCN1CCN(c2cccc(C(F)(F)F)c2)CC1 (stereo not given)	S2 tox inconclusive
CCOC(=O)c1ccc(N2C(=O)c3n[nH]c(-c4ccco4)c3C2c2ccc(F)cc2)cc1 (stereo not given)	S2 tox inconclusive, TGFb inhibitor inconclusive, HepG2 viability 22.4µM, ATXN2 expr inh inconclusive
CCN(CC(O)CON=C1c2ccccc2-c2ccccc21)S(=O)(=O)c1ccc(Cl)cc1 (stereo not given)	KB-3-1 tox inconclusive, KB-V1 MDR tox inconclusive, ATXN2 expr inh inconclusive (no result: S2 tox)
CC(C)OCCCN(Cc1ccco1)C(=O)c1cc2c(s1)-c1ccccc1OC2	KB-3-1 tox 16µM, KB-V1 MDR tox 9.2µM, S2 tox inconclusive, ATXN2 expr inh inconclusive
COCC(=O)Nc1cc(C(=O)N2CCCOc3c(cccc3OC)C2)c2c(c1)nc(C1CCC1)n2C	none (no result: KB-3-1 tox, KB-V1 MDR tox, TGFb inhibitor, HepG2 viability, ATXN2 expr inh)
CC1=CC(=C2C(=O)c3ccccc3C2=O)C=C(C)N1C	none
O=C(Nc1ccccc1)c1cc2ccccc2s1	none
O=C(c1c(F)cccc1F)N(Cc1cccs1)C1CCCC1	ATXN2 expr inh inconclusive
CCOC(=O)c1cnn(CCOC(=O)c2ccccc2)c1NC(=O)c1ccccc1	KB-V1 MDR tox 10µM
COC(=O)C1(C)CN(S(=O)(=O)c2ccc(C)cc2)c2cc(OC)ccc2C1=O (stereo not given)	KB-3-1 tox inconclusive, KB-V1 MDR tox inconclusive
Cn1c(Cc2ccc3c(c2)OCO3)nnc1SCC(=O)N1CCc2ccccc2C1	KB-V1 MDR tox 16µM
N#Cc1c(-c2ccccc2)c(-c2ccccc2)nn(CC(=O)NNC(=O)Nc2ccccc2)c1=O	KB-3-1 tox 5.8µM
O=C(CN1CCN(c2ccccc2)CC1)N1CCN(c2ccccc2)CC1	KB-V1 MDR tox 21µM, S2 tox inconclusive
COC(=O)c1ccc(NC(=O)C23CC4CC(C2)CC(n2cncn2)(C4)C3)cc1	none
O=C(Nc1nc2ccccc2[nH]1)C1CC1	KB-3-1 tox inconclusive, KB-V1 MDR tox 10µM, S2 tox inconclusive
CCCCc1nn2c(=O)cc(COC(=O)c3ccc(NC(=O)C(CC)CC)cc3)nc2s1	none (no result: KB-3-1 tox, KB-V1 MDR tox, S2 tox, ATXN2 expr inh)
